# In ChEMBL document CHEMBL1961873, “Compounds: GSK PKIS; Assays: Nanosyn kinase panel” (2012):
# Several values for one entry are separate records, joined by “and”; a condition that tells them apart may be missing. Identical values can stand only once.
# Tests used:
# [1] = molecular target: Protein kinase C gamma type (Homo sapiens) (UniProt P05129); conditions: at 1 µM;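 further: each value is an averaged percent inhibition of the enzyme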
# [2] = molecular target: T1, Protein kinase C iota type (Homo sapiens) (UniProt P41743); conditions: at 0.1 µM
# T1 sequence (whole entry): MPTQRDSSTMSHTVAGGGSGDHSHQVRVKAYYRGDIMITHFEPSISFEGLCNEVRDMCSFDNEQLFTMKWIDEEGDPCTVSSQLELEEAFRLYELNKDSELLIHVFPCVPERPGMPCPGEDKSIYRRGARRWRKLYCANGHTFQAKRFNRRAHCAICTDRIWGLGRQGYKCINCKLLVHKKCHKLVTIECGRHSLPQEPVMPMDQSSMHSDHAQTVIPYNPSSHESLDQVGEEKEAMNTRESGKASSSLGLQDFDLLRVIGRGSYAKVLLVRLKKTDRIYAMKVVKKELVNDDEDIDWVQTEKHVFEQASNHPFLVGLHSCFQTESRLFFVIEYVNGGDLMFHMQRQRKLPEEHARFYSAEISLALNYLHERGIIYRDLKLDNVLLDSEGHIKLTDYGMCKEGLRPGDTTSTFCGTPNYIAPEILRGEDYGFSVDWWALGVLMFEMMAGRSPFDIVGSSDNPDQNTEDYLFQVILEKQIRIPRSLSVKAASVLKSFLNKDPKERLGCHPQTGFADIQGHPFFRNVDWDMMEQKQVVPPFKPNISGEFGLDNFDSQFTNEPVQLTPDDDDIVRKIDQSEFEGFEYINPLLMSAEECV
# [3] = molecular target: T1, Protein kinase C iota type (Homo sapiens); conditions: at 1 µM
# [4] = molecular target: Protein kinase C theta type (Homo sapiens) (UniProt Q04759); conditions: at 0.1 µM
# Chain of Protein kinase C theta type (Homo sapiens) (Q04759 whole entry, looked up): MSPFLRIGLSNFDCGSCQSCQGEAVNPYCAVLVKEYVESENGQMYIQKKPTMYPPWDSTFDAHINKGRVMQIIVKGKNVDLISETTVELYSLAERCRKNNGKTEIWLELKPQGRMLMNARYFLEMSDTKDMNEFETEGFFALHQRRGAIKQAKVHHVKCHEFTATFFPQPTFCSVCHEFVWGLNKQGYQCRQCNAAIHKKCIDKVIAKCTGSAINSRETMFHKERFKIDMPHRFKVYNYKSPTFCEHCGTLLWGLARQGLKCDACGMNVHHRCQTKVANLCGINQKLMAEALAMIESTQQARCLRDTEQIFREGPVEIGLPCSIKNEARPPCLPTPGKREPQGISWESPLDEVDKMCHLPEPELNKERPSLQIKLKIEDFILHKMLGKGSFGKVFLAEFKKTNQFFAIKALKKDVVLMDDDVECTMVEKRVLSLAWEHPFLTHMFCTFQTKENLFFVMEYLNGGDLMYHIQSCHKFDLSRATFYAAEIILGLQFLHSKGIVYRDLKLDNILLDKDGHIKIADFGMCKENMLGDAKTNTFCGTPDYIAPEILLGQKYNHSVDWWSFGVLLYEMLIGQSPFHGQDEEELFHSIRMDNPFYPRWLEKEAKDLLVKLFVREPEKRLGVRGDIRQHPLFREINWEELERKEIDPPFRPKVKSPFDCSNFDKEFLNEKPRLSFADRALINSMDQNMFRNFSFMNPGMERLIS
# [5] = molecular target: Protein kinase C theta type (Homo sapiens) (UniProt Q04759); conditions: at 1 µM
# [6] = molecular target: Protein kinase C beta type (Homo sapiens) (UniProt P05771); conditions: at 0.1 µM
# Chain of Protein kinase C beta type (Homo sapiens) (P05771 2-671 limits assumed): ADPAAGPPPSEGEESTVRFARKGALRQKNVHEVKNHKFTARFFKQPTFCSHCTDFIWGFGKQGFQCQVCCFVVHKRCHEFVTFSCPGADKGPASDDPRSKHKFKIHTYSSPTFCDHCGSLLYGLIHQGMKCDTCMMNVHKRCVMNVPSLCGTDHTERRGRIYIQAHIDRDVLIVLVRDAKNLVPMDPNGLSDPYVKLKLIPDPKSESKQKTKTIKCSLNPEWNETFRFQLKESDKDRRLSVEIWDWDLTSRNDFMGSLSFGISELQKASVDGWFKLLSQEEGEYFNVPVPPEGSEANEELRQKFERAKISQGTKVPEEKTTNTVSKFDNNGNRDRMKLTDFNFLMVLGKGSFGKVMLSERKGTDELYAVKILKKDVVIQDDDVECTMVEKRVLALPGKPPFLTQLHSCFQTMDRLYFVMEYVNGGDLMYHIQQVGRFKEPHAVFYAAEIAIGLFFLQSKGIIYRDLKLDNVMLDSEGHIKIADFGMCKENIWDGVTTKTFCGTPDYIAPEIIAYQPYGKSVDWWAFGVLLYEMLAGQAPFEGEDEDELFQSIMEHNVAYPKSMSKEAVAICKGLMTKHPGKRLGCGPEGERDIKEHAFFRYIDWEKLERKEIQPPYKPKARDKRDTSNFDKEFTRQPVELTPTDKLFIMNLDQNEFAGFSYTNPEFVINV
# [7] = molecular target: Protein kinase C beta type (Homo sapiens) (UniProt P05771); conditions: at 1 µM
# [8] = molecular target: T2, Serine/threonine-protein kinase D1 (Homo sapiens) (UniProt Q15139); conditions: at 0.1 µM
# T2 sequence (whole entry): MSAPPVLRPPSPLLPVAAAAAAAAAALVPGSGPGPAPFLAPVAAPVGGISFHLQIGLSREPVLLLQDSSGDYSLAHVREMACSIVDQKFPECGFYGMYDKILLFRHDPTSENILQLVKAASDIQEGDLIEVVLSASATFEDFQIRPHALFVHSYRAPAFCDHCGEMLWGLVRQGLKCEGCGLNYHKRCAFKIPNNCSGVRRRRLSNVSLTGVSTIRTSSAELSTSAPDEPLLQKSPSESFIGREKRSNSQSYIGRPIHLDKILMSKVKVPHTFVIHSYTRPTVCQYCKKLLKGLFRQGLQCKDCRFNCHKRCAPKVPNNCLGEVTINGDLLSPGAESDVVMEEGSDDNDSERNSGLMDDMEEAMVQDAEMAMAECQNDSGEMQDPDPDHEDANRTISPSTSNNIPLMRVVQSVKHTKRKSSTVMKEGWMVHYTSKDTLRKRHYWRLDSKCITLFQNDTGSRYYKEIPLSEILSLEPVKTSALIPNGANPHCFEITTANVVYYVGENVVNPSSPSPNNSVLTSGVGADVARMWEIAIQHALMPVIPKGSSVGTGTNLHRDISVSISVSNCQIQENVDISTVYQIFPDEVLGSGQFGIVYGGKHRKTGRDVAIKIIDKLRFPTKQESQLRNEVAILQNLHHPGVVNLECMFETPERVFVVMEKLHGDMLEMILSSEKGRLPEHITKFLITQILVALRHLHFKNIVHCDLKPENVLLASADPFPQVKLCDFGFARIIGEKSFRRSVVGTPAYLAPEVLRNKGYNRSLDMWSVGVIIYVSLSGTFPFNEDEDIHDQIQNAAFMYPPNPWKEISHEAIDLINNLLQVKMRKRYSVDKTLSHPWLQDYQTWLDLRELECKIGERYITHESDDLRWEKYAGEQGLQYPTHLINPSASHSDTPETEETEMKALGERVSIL
# [9] = molecular target: T2, Serine/threonine-protein kinase D1 (Homo sapiens); conditions: at 1 µM
# [10] = molecular target: T3, Serine/threonine-protein kinase D2 (Homo sapiens) (UniProt Q9BZL6); conditions: at 0.1 µM;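 further: reported percent inhibition values are means, part of the GSK PKIS kinase panel screen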
# T3 sequence (whole entry): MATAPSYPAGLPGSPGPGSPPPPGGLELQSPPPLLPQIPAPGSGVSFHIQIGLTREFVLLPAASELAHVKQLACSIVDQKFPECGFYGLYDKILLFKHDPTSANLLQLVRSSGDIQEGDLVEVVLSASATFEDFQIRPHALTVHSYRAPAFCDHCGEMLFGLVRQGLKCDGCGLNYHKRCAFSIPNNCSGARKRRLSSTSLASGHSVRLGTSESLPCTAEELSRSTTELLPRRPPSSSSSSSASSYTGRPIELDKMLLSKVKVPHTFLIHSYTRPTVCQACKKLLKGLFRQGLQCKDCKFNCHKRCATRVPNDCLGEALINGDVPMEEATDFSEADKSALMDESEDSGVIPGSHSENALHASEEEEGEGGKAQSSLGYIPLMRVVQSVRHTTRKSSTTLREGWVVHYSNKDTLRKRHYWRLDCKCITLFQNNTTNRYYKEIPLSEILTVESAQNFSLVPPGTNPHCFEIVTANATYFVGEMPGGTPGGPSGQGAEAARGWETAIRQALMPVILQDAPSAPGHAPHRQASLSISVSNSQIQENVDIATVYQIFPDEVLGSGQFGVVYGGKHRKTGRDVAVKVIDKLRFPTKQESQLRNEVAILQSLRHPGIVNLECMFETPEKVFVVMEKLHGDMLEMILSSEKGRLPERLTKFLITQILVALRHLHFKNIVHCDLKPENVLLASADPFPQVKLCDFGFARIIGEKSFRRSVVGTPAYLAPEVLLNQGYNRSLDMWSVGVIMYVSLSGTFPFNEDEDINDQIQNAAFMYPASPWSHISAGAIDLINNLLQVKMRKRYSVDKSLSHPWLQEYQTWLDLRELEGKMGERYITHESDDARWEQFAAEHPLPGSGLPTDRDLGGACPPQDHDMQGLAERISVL
smiles,measurement,setting,value
COc1ccccc1-c1cc(/C=C2\C(=O)Nc3ncc(Br)cc32)cc(Br)c1O,inhibition,[1],2.98%
same,inhibition,[2],0.64%
same,inhibition,[3],2.57%
same,inhibition,[4],1.61%
same,inhibition,[5],1.73%
same,inhibition,[6],2.24%
same,inhibition,[7],0.81%
same,inhibition,[8],3.57%
same,inhibition,[9],6.42%
same,inhibition,[10],4.74%
O=C1Nc2ccccc2/C1=C1\CCc2cc(O)ccc21,inhibition,[1],2.98%
same,inhibition,[2],2.01%
same,inhibition,[3],4.09%
same,inhibition,[4],2.42%
same,inhibition,[5],4.05%
same,inhibition,[6],1.94%
same,inhibition,[7],1.69%
same,inhibition,[8],5.09%
same,inhibition,[9],18.2%
same,inhibition,[10],6.34%
CS(=O)(=O)CCNCc1ccc(-c2ccc3ncnc(Nc4ccc(OCc5cccc(C(F)(F)F)c5)cc4)c3c2)o1,inhibition,[1],-0.26%
same,inhibition,[2],2.37%
same,inhibition,[3],2.7%
same,inhibition,[4],2.36%
same,inhibition,[5],5.13%
same,inhibition,[6],1.56%
same,inhibition,[7],3.15%
same,inhibition,[8],4.62%
same,inhibition,[9],6.2%
same,inhibition,[10],5.3%
O=C(O[C@H]1CN[C@H](C#Cc2cc3ncnc(Nc4ccc5c(ccn5Cc5cc(F)ccc5F)c4)c3s2)C1)N1CCOCC1,inhibition,[1],3.05%
same,inhibition,[2],2.82%
same,inhibition,[3],3.06%
same,inhibition,[4],1.84%
same,inhibition,[5],0.91%
same,inhibition,[6],1.75%
same,inhibition,[7],0.99%
same,inhibition,[8],3.66%
same,inhibition,[9],6.58%
same,inhibition,[10],4.5%
CS(=O)(=O)CCNCc1ccc(-c2ccc3ncnc(Nc4ccc(OCc5ccccc5)cc4)c3c2)o1,inhibition,[1],3.26%
same,inhibition,[2],1.61%
same,inhibition,[3],1.87%
same,inhibition,[4],1.49%
same,inhibition,[5],2.01%
same,inhibition,[6],0.51%
same,inhibition,[7],0.86%
same,inhibition,[8],3.17%
same,inhibition,[9],4.08%
same,inhibition,[10],2.78%
N#Cc1cccc(Nc2ncc(-c3ccccc3)o2)c1,inhibition,[1],5.3%
same,inhibition,[2],0.25%
same,inhibition,[3],0.06%
same,inhibition,[4],1.33%
same,inhibition,[5],3.57%
same,inhibition,[6],0.6%
same,inhibition,[7],1.2%
same,inhibition,[8],5.32%
same,inhibition,[9],2.44%
same,inhibition,[10],1.97%
CCS(=O)(=O)c1ccc(OC)c(Nc2ncc(-c3cccc(C(C)=O)c3)o2)c1,inhibition,[1],1.69%
same,inhibition,[2],1.79%
same,inhibition,[3],-0.79%
same,inhibition,[4],2.27%
same,inhibition,[5],3.34%
same,inhibition,[6],1.16%
same,inhibition,[7],1.89%
same,inhibition,[8],2.32%
same,inhibition,[9],2.22%
same,inhibition,[10],2.04%
CCn1c(-c2nonc2N)nc2cncc(C(=O)NCCNC)c21,inhibition,[1],35.3%
same,inhibition,[2],9.63%
same,inhibition,[3],40%
same,inhibition,[4],8.91%
same,inhibition,[5],39.2%
same,inhibition,[6],21.1%
same,inhibition,[7],61%
same,inhibition,[8],5.32%
same,inhibition,[9],8.53%
same,inhibition,[10],5.41%
Nc1ncnc2occ(-c3ccc(NC(=O)Nc4cc(C(F)(F)F)ccc4F)cc3)c12,inhibition,[1],4.25% and -2.46%
same,inhibition,[2],1.22% and 0.26%
same,inhibition,[3],2.9% and 0.4%
same,inhibition,[4],0.8% and -1.06%
same,inhibition,[5],-0.69% and -1.44%
same,inhibition,[6],0.86% and -0.64%
same,inhibition,[7],1.67% and 0.08%
same,inhibition,[8],1.55% and -2.08%
same,inhibition,[9],2.08% and -1.19%
same,inhibition,[10],1.19% and -0.28%
OCCCNc1nccc(-c2c(-c3ccc(F)cc3)nn3cc(C(F)(F)F)ccc23)n1,inhibition,[1],1.12%
same,inhibition,[2],0.77%
same,inhibition,[3],4.1%
same,inhibition,[4],0.12%
same,inhibition,[5],0.91%
same,inhibition,[6],1.5%
same,inhibition,[7],7.52%
same,inhibition,[8],1.85%
same,inhibition,[9],14.1%
same,inhibition,[10],2.01%
NC(=O)c1ccc2c(-c3ccnc(NCCCO)n3)c(-c3ccc(F)cc3)nn2c1,inhibition,[1],7.09%
same,inhibition,[2],1.98%
same,inhibition,[3],3.92%
same,inhibition,[4],2.7%
same,inhibition,[5],2.63%
same,inhibition,[6],4.8%
same,inhibition,[7],24.3%
same,inhibition,[8],6.13%
same,inhibition,[9],25.5%
same,inhibition,[10],7.41%
COc1cc(N2CCN(C(C)C)CC2)ccc1Nc1nc(Nc2cccc3ncccc23)c2cc[nH]c2n1,inhibition,[1],0.74%
same,inhibition,[2],-0.08%
same,inhibition,[3],0.58%
same,inhibition,[4],-0.84%
same,inhibition,[5],-1.07%
same,inhibition,[6],-0.21%
same,inhibition,[7],0.45%
same,inhibition,[8],-0.17%
same,inhibition,[9],3.6%
same,inhibition,[10],0.68%
O=C(O[C@H]1CN[C@H](C#Cc2cc3ncnc(Nc4ccc(OCc5cccc(F)c5)c(Cl)c4)c3s2)C1)N1CCOCC1,inhibition,[1],5.45%
same,inhibition,[2],1.77%
same,inhibition,[3],0.9%
same,inhibition,[4],3.84%
same,inhibition,[5],5.14%
same,inhibition,[6],2.11%
same,inhibition,[7],1.21%
same,inhibition,[8],4.61%
same,inhibition,[9],6.86%
same,inhibition,[10],6.18%
c1cnn2ncc(-c3ccnc(NCCCN4CCOCC4)n3)c2c1,inhibition,[1],4.8%
same,inhibition,[2],0.92%
same,inhibition,[3],4.4%
same,inhibition,[4],2.07%
same,inhibition,[5],2.41%
same,inhibition,[6],1.96%
same,inhibition,[7],3.47%
same,inhibition,[8],2.81%
same,inhibition,[9],5.95%
same,inhibition,[10],3.62%
CC1(C)CC(n2cnc(-c3ccc(F)cc3)c2-c2ccnc(N)n2)CC(C)(C)N1,inhibition,[1],1.2%
same,inhibition,[2],0.48%
same,inhibition,[3],0.2%
same,inhibition,[4],0.49%
same,inhibition,[5],1.27%
same,inhibition,[6],1.08%
same,inhibition,[7],4.59%
same,inhibition,[8],0.74%
same,inhibition,[9],3.49%
same,inhibition,[10],1.47%
